# Measured values from PubChem BioAssay (EPA / NIEHS).
# The source made the active and inactive calls. The calls were made as follows: active = hit-call score of the fitted dose curve at least 0.9, where 1 is the maximum; inactive = score below 0.9.
# Biological target: Aryl hydrocarbon receptor (Homo sapiens) (UniProt P35869)
# Test: ATG_Ahr_CIS: Attagene CIS-FACTORIAL HepG2 Assay for human Aryl Hydrocarbon Receptor (Ahr) (AID 2282930)
# Details: HepG2 AhR cis-factorial reporter transcription; actives raise or lower the signal
# Method: ATG_CIS is a cell-based, multiplexed-readout assay that uses HepG2, a human liver cell line, with measurements taken at 24 hours after chemical dosing in a 24-well plate.ATG_Ahr_CIS is one of 52 assay component(s) measured or calculated from the ATG_CIS assay. It is designed to make measurements of mRNA induction, a form of inducible reporter, as detected with fluorescence intensity signals by Reverse transcription polymerase chain reaction (RT-PCR) and Capillary electrophoresis technology.Data from the assay component ATG_Ahr_CIS was analyzed into 1 assay endpoint. This assay endpoint, ATG_Ahr_CIS, was analyzed with bidirectional fitting relative to DMSO as the negative control and baseline of activity. Using a type of inducible reporter, measures of mRNA for gain or loss-of-signal activity can be used to understand the reporter gene at the transcription factor-level as they relate to the gene AHR. Furthermore, this assay endpoint can be referred to as a primary readout, because this assay has produced multiple assay endpoints where this one serves a reporter gene function. To generalize the intended target to other relatable targets, this assay endpoint is annotated to the dna binding intended target family, where the subfamily is basic helix-loop-helix protein.
# Human liver HepG2 cells are transiently transfected with multiple reporter transcription units (MRTUs) in 6-well plates using FuGene 6 reagent (Roche; 3 ml FuGene/1 mg DNA). The MRTU constructs are regulated by a cis-regulating element (promoter). […] A major difference between the CIS and TRANS system is that in CIS activities of endogenous TFs are measured, whereas the TRANS assay evaluates changes in activities of exogenous, chimeric NR-Gal4 proteins. […] At the end of 24 hour incubation, total RNA was isolated using TriZol reagent (Invitrogen). The isolated RNA is then reverse-transcribed using oligo(dT) primer and Mo-MLV reverse transcriptase (Invitrogen) with DNAse I (Ambion) treatment for 30 min. The one-tenth of the produced cDNA was amplified by PCR using Taq DNA polymerase (Invitrogen) and two reporter sequence-specific primers. The PCR products were fluorescently labeled by primer extension with 6-arboxyfluorescein (6-FAM) 5'-labeled reporter sequence-specific primer (2 min at 95 C, 20 s at 68 C and 10 min at 72 C) and these products were digested with 5U of HpaI (New England Biolabs) for 2h at 37 C. […] The raw capillary electrophoresis data was processed using Attagraph software (Attagene).
# Aryl hydrocarbon receptor (Homo sapiens), sequence (P35869 whole entry, looked up): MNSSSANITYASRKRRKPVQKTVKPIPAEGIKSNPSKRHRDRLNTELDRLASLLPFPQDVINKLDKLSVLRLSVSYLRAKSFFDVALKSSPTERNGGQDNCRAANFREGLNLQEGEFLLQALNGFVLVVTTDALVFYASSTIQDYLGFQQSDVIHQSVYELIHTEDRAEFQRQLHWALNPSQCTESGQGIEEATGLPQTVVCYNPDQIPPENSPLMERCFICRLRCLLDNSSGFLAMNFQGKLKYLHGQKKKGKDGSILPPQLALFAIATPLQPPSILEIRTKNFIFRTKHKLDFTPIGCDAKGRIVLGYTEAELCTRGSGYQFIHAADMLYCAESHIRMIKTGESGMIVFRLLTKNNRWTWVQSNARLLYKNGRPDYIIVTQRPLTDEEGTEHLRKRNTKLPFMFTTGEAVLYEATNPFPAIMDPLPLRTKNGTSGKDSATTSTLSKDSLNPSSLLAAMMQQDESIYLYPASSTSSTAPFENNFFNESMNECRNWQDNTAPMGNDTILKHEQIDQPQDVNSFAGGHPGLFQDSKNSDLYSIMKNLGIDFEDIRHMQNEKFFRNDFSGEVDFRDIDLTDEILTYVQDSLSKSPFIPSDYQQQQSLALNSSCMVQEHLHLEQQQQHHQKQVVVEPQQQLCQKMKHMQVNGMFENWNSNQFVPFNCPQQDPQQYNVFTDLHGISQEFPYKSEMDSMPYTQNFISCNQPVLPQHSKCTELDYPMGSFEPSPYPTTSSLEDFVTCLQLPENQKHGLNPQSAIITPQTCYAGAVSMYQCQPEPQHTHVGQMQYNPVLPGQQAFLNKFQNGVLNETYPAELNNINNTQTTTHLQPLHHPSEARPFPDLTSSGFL
Compound,outcome,AC50
O=C1CCCCCCCCCCC1,inactive,
C=C(C)C(=O)OCCCCCCCCCCCC,inactive,
Nc1ncnc2nc[nH]c12,inactive,
COC(=O)C=Cc1ccccc1,inactive,
Cc1cc(C)c(C=O)c(C)c1,inactive,
CC(C)CO,inactive,
O=C(Cl)c1ccc(C(=O)Cl)cc1,inactive,
O=C(O)CCC(=O)O,inactive,
Cc1ccc(C)c(OCCCC(C)(C)C(=O)O)c1,inactive,
CCC(C)C(=O)OCCc1ccccc1 (stereo not given),inactive,
Fc1ccc(Br)cc1,inactive,
CCCCCCCOC(=O)c1ccc(O)cc1,,49.8 µM (active)
c1ccc(Nc2cccc3ccccc23)cc1,inactive,
Oc1ccccc1Cc1ccccc1O,inactive,
CC(C)c1ccc2ncccc2c1,inactive,
CC(C)=NNC(N)=S,inactive,
CCCCCC1=CCCC1=O,inactive,
CCOC(=O)OC(=O)OCC,inactive,
O=C(Cl)c1c(Cl)c(Cl)c(C(=O)Cl)c(Cl)c1Cl,inactive,
CC(C)(O)Cc1ccccc1,inactive,

Compound,outcome,AC50
CC(C)(CO)C(O)C(=O)NCCCO (stereo not given),inactive,
C[N+](C)(C)CCCNS(=O)(=O)C(F)(F)C(F)(F)C(F)(F)C(F)(F)C(F)(F)C(F)(F)C(F)(F)C(F)(F)F,inactive,
CCCCCCCCCCCCCC(=O)OC(C)C,inactive,
CCCc1ccc(O)c(OC)c1,inactive,
C=CCNCC=C,inactive,
O=C(O)CC(C(=O)O)S(=O)(=O)O (stereo not given),inactive,
CCCCCCOC(=O)CCCCC(=O)OCCCCCC,inactive,
C=Cc1ccc(OC(C)=O)cc1,inactive,
COC(C=C(C)CCC=C(C)C)OC,inactive,
CCC(C)N (stereo not given),inactive,
CCCCCCO,inactive,
CC/C=C\C/C=C\C/C=C\CCCCCCCC(=O)OC,,47.6 µM (active)
C=C[Si](OCCOC)(OCCOC)OCCOC,inactive,
CC(=O)OC(C)c1ccccc1 (stereo not given),inactive,
CCNc1nc(NC(C)(C)C)nc(OC)n1,inactive,
CCCCCCOc1ccc(N)cc1,inactive,
N#Cc1ccc(C2CCCc3cncn32)cc1 (stereo not given),inactive,
CC(=O)OCC=C(C)C,inactive,
CCCCC(C=O)CC (stereo not given),inactive,
CC12CCC(CC1)C(C)(C)O2,inactive,
